# Reference: PubChem BioAssay AID1030 (National Center for Advancing Translational Sciences (NCATS), 2008)
# Hit rate of the full screen: of about 220,000 compounds, about 16,000 (7.3%) were called active. Inconclusive results (about 25%) are left out. The sample as a whole holds a higher share of actives than the screen did. Unmarked numbers belong to inactive results. Calls come from the whole dose curve; as a rule, active = well fitted inhibition curve with a large enough effect (not every such curve was filed as active); inconclusive = small, poorly fitted or top-dose-only effect, or another doubt; inactive = no such curve, though single readings can be large or run the other way.
# Target: Aldehyde dehydrogenase 1A1 (Homo sapiens) (UniProt P00352)
# Sequence (P00352 whole entry, looked up): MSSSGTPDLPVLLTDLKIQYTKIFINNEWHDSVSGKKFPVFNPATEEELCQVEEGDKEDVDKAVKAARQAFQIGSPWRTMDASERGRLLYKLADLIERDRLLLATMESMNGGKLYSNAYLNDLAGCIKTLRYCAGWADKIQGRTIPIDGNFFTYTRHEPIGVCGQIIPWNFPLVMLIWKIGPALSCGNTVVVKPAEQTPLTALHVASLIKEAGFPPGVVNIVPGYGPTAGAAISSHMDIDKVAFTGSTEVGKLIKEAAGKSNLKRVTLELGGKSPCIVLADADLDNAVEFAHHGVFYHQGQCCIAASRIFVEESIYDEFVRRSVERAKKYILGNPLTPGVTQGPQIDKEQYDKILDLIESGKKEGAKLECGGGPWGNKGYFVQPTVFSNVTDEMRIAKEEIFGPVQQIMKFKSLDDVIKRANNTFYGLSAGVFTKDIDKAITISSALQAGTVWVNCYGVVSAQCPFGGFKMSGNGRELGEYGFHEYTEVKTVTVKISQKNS
# Experiment: qHTS Assay for Inhibitors of Aldehyde Dehydrogenase 1 (ALDH1A1);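 for activity, negative = inhibition: plate controls were no enzyme wells and a reference inhibitor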
# Conditions: Purified ALDH1A1, NADH fluorescence, propionaldehyde substrate; series mostly up to 75.3 µM; activity, negative = inhibition: at the top concentration
# Potency is the fitted concentration of half-maximal effect.
Compound,"activity, negative = inhibition",Potency
O=C(CSc1nnnn1C1CCCC1)Nc1ccc2c(c1)OCCO2,,6.31 µM (active)
COC/C=C/C1=CC2=CC(=O)C(C)(OC(=O)CCC(=O)OC)C(=O)C2=CO1 (configuration not stated),-2.86%,
Cc1ccccc1OC(=O)Cn1c(C(F)(F)F)nc2ccccc21,-0.417%,
COc1ccccc1CNS(=O)(=O)c1ccc(C)cc1,2.08%,
CCOC(=O)CNC(=O)CSc1nnnn1-c1cc(C)ccc1C,,7.08 µM (active)
Cc1ccsc1/C=N/n1c(=S)[nH]nc(C)c1=O,-0.343%,
C#CCOCCOCCOCCNc1nc(N2CCN(C(=O)[C@H](Cc3ccc(O)cc3)n3cc(C(N)CC(C)C)nn3)CC2)nc(N2CCN(C(=O)[C@H](CCC(=O)O)n3cc(C(N)[C@H](C)CC)nn3)CC2)n1 (some centres not stated),6.03%,
CCC(C(=O)Nc1ccc2c(c1)OCCO2)c1ccccc1 (configuration not stated),-4.94%,
c1cncc(-c2nc(N3CCNCC3)c3ccccc3n2)c1,-3.04%,
Cc1ccc(N2C(=O)C3CC3C2=O)cc1 (configuration not stated),2.4%,
OC(c1nnc(-c2ccccc2)o1)c1cccs1 (configuration not stated),10.2%,
Cc1ccc(C(=O)c2c(NC(=O)c3ccncc3)sc3c2CCCC3)cc1,5.45%,
Cc1ccc(-c2nc3c(cnn3-c3ccccc3)c(=O)o2)cc1,-7.8%,
CC(=O)NC1C(OCc2ccccc2)OC(COC(C)=O)C(OC(C)=O)C1OC(C)=O (configuration not stated),13.5%,
O=C(NCCNc1ccc([N+](=O)[O-])cc1)c1cccc2c(Br)cccc12,10.5%,
CC(=O)Nc1cccc(-c2cnc3ccccc3n2)c1,3.58%,
Cc1ccc(CN2CCN(Cc3ccc(OCCO)cc3)CC2CCO)o1 (configuration not stated),6.25%,
O=c1[nH]n2c(=O)c3c([nH]c2c1N=Nc1ccccc1)CCC3,-7.15%,
CC1(C)CC(=O)C(C2=NC(C)(C)Cc3ccccc32)=C(O)C1,8.55%,
CC(C)(C)C1CCC(C(=O)Nc2cccnc2)CC1 (configuration not stated),-3.75%,
Cn1nc(C(F)(F)F)cc1-c1ccc(/C=C(\C#N)C(=O)c2cccc(C(F)(F)F)c2)s1,0.518%,
N#Cc1c2c(c(-c3ccccc3)[nH]c1=O)CCCC2,0.588%,
Cc1nc(Nc2ccc(S(=O)(=O)N3CCCC3)cc2)c2nnn(Cc3ccccc3)c2n1,5.63%,
C=CCN1c2ccccc2[C@]23C[C@@H](C(=O)OC)N(S(=O)(=O)c4ccc([N+](=O)[O-])cc4)C2=NC(C(=O)OC)=C(C(=O)OC)[C@H]13,-3.11% [at 13.5 µM],
CC(C)(C)NC(=O)c1ccc(Cn2cc(C(F)(F)F)ccc2=O)cc1,1.97%,
O=C(NC1(C(F)(F)F)NC(=O)N(C2CCCCC2)C1=O)c1ccco1 (configuration not stated),2.2%,

Compound,"activity, negative = inhibition",Potency
C=C(C)Cn1c(SCC(=O)NCc2ccco2)nc2sc3c(c2c1=O)CCC3,,11.2 µM (active)
Cc1nn(C)c(C)c1S(=O)(=O)N1CCC(CO)(Cc2ccc(Cl)cc2)CC1,7.34%,
O=[N+]([O-])c1cc(S(=O)(=O)CCCN2CCOCC2)ccc1F,-2.48%,
COc1cccc(CNC(=O)CCC2CCCN(C(=O)c3cc(C)[nH]n3)C2)c1 (configuration not stated),-5.25%,
COCCCNC(=S)N1CCCC(c2nc3cc(C)c(C)cc3[nH]2)C1 (configuration not stated),-2.51%,
O=C(CSc1nc2ccccc2[nH]1)c1cccs1,4.01%,
CCCCNC(=O)CSc1nc2n[nH]c(C)c2c(=N)n1-c1cccc(Cl)c1C,-1.49%,
O=C(Nc1ccc2c(c1)C(=O)OC2)Nc1cccc2ccccc12,4.39%,
C/C(=N\NC(=S)NC1CCCCC1)c1ccc(C)o1,,12.6 µM (active)
CC(=O)N1CCN(S(=O)(=O)c2ccc(C)c([N+](=O)[O-])c2)C1C(C)C (configuration not stated),-3.06%,
CCn1c(SCC(=O)N/N=C/C=C/c2ccccc2[N+](=O)[O-])nnc1-c1ccccc1,,7.94 µM (active)
CN(c1ccccc1)S(=O)(=O)c1ccc(Cl)c(C(=O)OCC(=O)N2CCOCC2)c1,8.36%,
Cc1ccc(-n2c(C)cc(/C=N/Nc3ccc([N+](=O)[O-])cn3)c2C)c(C)c1,,3.55 µM (active)
CC(=O)Nc1ccc(/C=N/NC(=O)c2cccs2)cc1,3.71%,
O=C(CN1CCN(c2ccccc2F)CC1)c1ccc2c(c1)OCO2,,14.1 µM (active)
CCC(C)(C)NC(=O)CN(C(=O)C(=O)Nc1ccc2c(c1)OCCO2)C(C)(C)CC,1.57%,
Cc1ccc(NS(=O)(=O)c2c(C)[nH]c(=O)[nH]c2=O)cc1C,-15%,
COc1ccc(N(C)S(=O)(=O)c2cccc3nsnc23)cc1,12.9%,
COc1ccc(NC(=S)N2CCCC(CO)C2)c(OC)c1 (configuration not stated),4.06%,
CCOC(=O)c1c(NC(=O)CCl)sc(C(=O)N(CC)CC)c1C,,10 µM (active)
Cc1ccc(-c2noc(CSc3nnnn3-c3ccccc3)n2)cc1,,7.08 µM (active)
CC1CCN(C(=O)c2ccc(S(=O)(=O)Cc3cc(F)ccc3F)c([N+](=O)[O-])c2)CC1,,7.08 µM (active)
O=[N+]([O-])c1c(NCCO)cc(Sc2nc3ccccc3s2)c2nonc12,,8.91 µM (active)
CC(C)=CCC[C@]1(C)[C@@H](CC=C(C)C)C[C@@]2(CC=C(C)C)C(=O)[C@]1(C(=O)C(C)C)C(=O)C(CC=C(C)C)=C2O,,inactive
CCO[C@@H]1OC(C(=O)N2CCOCC2)=C[C@H](C)[C@H]1CCCO,2.13%,
CCOc1ccc(S(=O)(=O)Nc2nc3cc(OC)ccc3s2)cc1,-16.8%,
